“And” between values parts separate entries of the source, which are not always exact repeats. Equal values may be shown once. Inconclusive results are not listed. The source made the active and inactive calls. Unless noted, calls come from the whole dose curve; as a rule, active = well fitted curve in the direction sought with a large enough effect in the repeat runs; inconclusive = weak or mixed curves; inactive = no such curve, though single readings can be large; an effect the other way counts as inactive or inconclusive.
Tests used:
[1] = qHTS assay to identify small molecule agonists of H2AX (AID 1224845; active = well fitted activation curve with a large enough effect in the signal ratio in the repeat runs, not every such curve was filed as active; the % refers to the signal ratio)
Method in brief: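 Wild-type CHO-K1 cells, plated overnight, exposed 3hr at 37C to 15 concentrations (0.76% DMSO final). Lysed, then HTRF anti-pH2AX (S139) cryptate and anti-H2AX-d2 antibodies, 24 hr room temperature; 665/620 nm emission read.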

[2] = qHTS assay to identify small molecule agonists of the hypoxia (HIF-1) signaling pathway (AID 1224846; active = well fitted activation curve with a large enough effect in the signal ratio in the repeat runs, not every such curve was filed as active; the % refers to the signal ratio)
Method in brief: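 Measured by blue/green FRET after loading CCF4-AM: beta-lactamase expressed from a hypoxia response element in ME-180 cells. Test agents were delivered in DMSO and left 17 hrs; cells had been plated 5 hrs earlier in low-serum (0.5% dialyzed FBS) medium.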

[3] = qHTS assay to identify small molecule agonists of H2AX - cell viability counter screen (AID 1224847; calls by dose curve; note: top concentration of the series differs between compounds; nearly all actives have a fitted effect of over 30% in size)
Method in brief: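 For this counter screen, overnight-attached CHO-K1 cells received test compounds (15 concentrations, 0.76% DMSO final); 3 hr later at 37C, CellTiter-Glo reagent was added and luminescence recorded after 30 min at room temperature.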

[4] = qHTS RealTime-Glo MT Cell Viability Assay in HepG2 cells - 24 hour (AID 1224867); note: nearly all actives have a fitted effect of over 50% in size
Method in brief: (§1)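 Tox21 10K library screened in qHTS format on HepG2 cells carrying RealTime-Glo reagents. Compounds were added after a 5 h preincubation, and the luminescent signal from continuous culture was measured repeatedly during 40 h treatment.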

[5] = qHTS RealTime-Glo MT Cell Viability Assay in HEK293 cells - 32 hour (AID 1224868); note: top concentration of the series differs between compounds; nearly all actives have a fitted effect of over 50% in size
Method in brief: (§2)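 Luminescence generated by NanoLuc from substrate produced by living HEK293 cells served as the viability signal. Each value reflects the reading at its stated time point during continuous 40 h compound exposure at 37 C.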

[6] = A CellTox Green Cytotoxicity Assay to monitor cytotoxicity in HEK293 cells - 0 hour (AID 1224869); note: nearly all actives have a fitted effect of over 50% in size
Method in brief: (§3)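 Each value comes from one timepoint of a single continuous run in which HEK293 cells with CellTox Green were exposed to compound for up to 40 h at 37 C, dye fluorescence rising with cell death.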

[7] = qHTS RealTime-Glo MT Cell Viability Assay in HepG2 cells - 40 hour (AID 1224870); note: nearly all actives have a fitted effect of over 50% in size
Method in brief: (§4)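 HepG2 cells (600/well) mixed with RealTime-Glo MT reagent, settled 5 h at 37 C/5% CO2 before compound addition. Nonlytic NanoLuc luminescence from viable-cell prosubstrate reduction read repeatedly during 40 h treatment at 37 C.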

[8] = A CellTox Green Cytotoxicity Assay to monitor cytotoxicity in HEK293 cells - 40 hour (AID 1224871); note: nearly all actives have a fitted effect of over 45% in size
Method in brief: as §3

[9] = qHTS RealTime-Glo MT Cell Viability Assay in HEK293 cells - 16 hour (AID 1224872)
Method in brief: as §2

[10] = qHTS RealTime-Glo MT Cell Viability Assay in HepG2 cells - 8 hour (AID 1224873); note: nearly all actives have a fitted effect of over 55% in size
Method in brief: as §4

[11] = qHTS RealTime-Glo MT Cell Viability Assay in HEK293 cells - 40 hour (AID 1224874); conditions: RealTime-Glo luminescence; max response: hits give low values; note: nearly all actives have a fitted effect of over 50% in size
Method in brief: (§5)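 qHTS format; HEK293 cells with NanoLuc/prosubstrate reagent, 37 C/5% CO2 for 5 h pre-dosing; compounds 23 nL in DMSO; luminescence at each time point reflects viable cells.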

[12] = A CellTox Green Cytotoxicity Assay to monitor cytotoxicity in HEK293 cells - 24 hour (AID 1224875); note: nearly all actives have a fitted effect of over 45% in size
Method in brief: as §3

[13] = A CellTox Green Cytotoxicity Assay to monitor cytotoxicity in HepG2 cells - 16 hour (AID 1224876); note: nearly all actives have a fitted effect of over 45% in size
Method in brief: (§6)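 Continuous culture of HepG2 cells with a membrane-impermeant DNA dye; rising fluorescence marks dead cells. Compound exposure lasted up to 40 h at 37 C, with reads every 8 h from 0 h.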

[14] = qHTS RealTime-Glo MT Cell Viability Assay in HepG2 cells - 32 hour (AID 1224877); note: nearly all actives have a fitted effect of over 55% in size
Method in brief: as §1

[15] = A CellTox Green Cytotoxicity Assay to monitor cytotoxicity in HepG2 cells - 24 hour (AID 1224878); note: nearly all actives have a fitted effect of over 45% in size
Method in brief: as §6

[16] = A CellTox Green Cytotoxicity Assay to monitor cytotoxicity in HepG2 cells - 40 hour (AID 1224879); note: nearly all actives have a fitted effect of over 40% in size
Method in brief: as §6

[17] = qHTS RealTime-Glo MT Cell Viability Assay in HEK293 cells - 0 hour (AID 1224880)
Method in brief: as §5

[18] = qHTS assay to identify small molecule antagonists of the estrogen related receptor (ERR) signaling pathway from Tox21 library (AID 1224848); note: nearly all actives have a fitted effect of over 50% in size
Method in brief: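 Luminescent reporter read-out (ONE-Glo) from NTP's ERR cell line after 18 h treatment at 37 C with DMSO-dissolved Tox21 compounds; cells pre-plated 6 h beforehand at 2,000 per well.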

[19] = qHTS assay to identify small molecule agonists of the estrogen related receptor (ERR) signaling pathway from Tox21 library (AID 1224849; calls by dose curve; note: nearly all actives have a fitted effect of over 15% in size); conditions: ERR reporter cell line, ONE-Glo luciferase, 18 h; at 92.4 µM (top of the series)
Method in brief: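 We plated ERR reporter cells, waited 6 h, added compounds in DMSO by pin tool and incubated them 18 h at 37 C. ONE-Glo was then added and luminescence read after 30 min.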
% is set by controls: 0 for no effect and ±100 for the full control effect.

CCCOC(=O)NCCCN(C)C
inactive: Potency [1] | outcome [2] | Potency [3] | Potency [4] | Potency [5] | Potency [6] | Potency [7] | Potency [8] | Potency [9] | Potency [10] | max response [11] 3.11% and 1.66% | Potency [12] | Potency [13] | Potency [14] | Potency [15] | Potency [16] | Potency [17]

Cc1ccc([N+](=O)[O-])cc1N
inactive: Potency [1] | outcome [2] | Potency [3] | Potency [4] | Potency [5] | Potency [6] | Potency [7] | Potency [8] | Potency [9] | Potency [10] | max response [11] 10.1% and 0.36% | Potency [12] | Potency [13] | Potency [14] | Potency [15] | Potency [16] | Potency [17]

O=[N+]([O-])c1cc(C(F)(F)F)ccc1Cl
inactive: Potency [1] | outcome [2] | Potency [3] | Potency [18] | activity change, positive = activation [19] 3.85% | Potency [4] | Potency [5] | Potency [6] | Potency [7] | Potency [8] | Potency [9] | Potency [10] | max response [11] -1.22% and -0.472% | Potency [12] | Potency [13] | Potency [14] | Potency [15] | Potency [16] | Potency [17]

O=C(c1ccccc1)c1ccc(O)c(O)c1O
inactive: outcome [2] | Potency [3] | Potency [18] | activity change, positive = activation [19] -7.85% and -0.637% | Potency [4] | Potency [5] | Potency [6] | Potency [7] | Potency [8] | Potency [9] | Potency [10] | max response [11] -18.4% | Potency [12] | Potency [13] | Potency [14] | Potency [15] | Potency [16] | Potency [17]

OB(O)O
inactive: Potency [1] | outcome [2] | Potency [3] | Potency [18] | activity change, positive = activation [19] 4.58% and 4.55% | Potency [4] | Potency [5] | Potency [6] | Potency [7] | Potency [8] | Potency [9] | Potency [10] | max response [11] 1.85% and 3.92% | Potency [12] | Potency [13] | Potency [14] | Potency [15] | Potency [16] | Potency [17]

COC(=O)OC
inactive: Potency [1] | outcome [2] | Potency [3] | Potency [18] | activity change, positive = activation [19] 8.59% and 5.73% | Potency [4] | Potency [5] | Potency [6] | Potency [7] | Potency [8] | Potency [9] | Potency [10] | max response [11] 8.45% and 1.69% | Potency [12] | Potency [13] | Potency [14] | Potency [15] | Potency [16] | Potency [17]

Cc1cc(C)c(O)c(C)c1
inactive: Potency [1] | outcome [2] | Potency [3] | Potency [18] | activity change, positive = activation [19] 10.5% and 2.09% | Potency [4] | Potency [5] | Potency [6] | Potency [7] | Potency [8] | Potency [9] | Potency [10] | max response [11] 3.39% and -0.795% | Potency [12] | Potency [13] | Potency [14] | Potency [15] | Potency [16] | Potency [17]

C[Si](C)(C)N[Si](C)(C)C
inactive: Potency [1] | outcome [2] | Potency [3] | Potency [4] | Potency [5] | Potency [6] | Potency [7] | Potency [8] | Potency [9] | Potency [10] | max response [11] 2.88% and 0.469% | Potency [12] | Potency [13] | Potency [14] | Potency [15] | Potency [16] | Potency [17]

CCCCCCCCCCCCCC(=O)O
inactive: Potency [1] | outcome [2] | Potency [3] | Potency [18] | activity change, positive = activation [19] -1.8% and -13.1% | Potency [4] | Potency [5] | Potency [6] | Potency [7] | Potency [8] | Potency [9] | Potency [10] | max response [11] -22.5% and -9.69% | Potency [12] | Potency [13] | Potency [14] | Potency [15] | Potency [16] | Potency [17]

CC(C)c1ccc(C(C)C)cc1
inactive: Potency [1] | outcome [2] | Potency [3] | Potency [4] | Potency [5] | Potency [6] | Potency [7] | Potency [8] | Potency [9] | Potency [10] | max response [11] 6.04% and 0.0055% | Potency [12] | Potency [13] | Potency [14] | Potency [16] | Potency [17]

— PubChem BioAssay (Tox21)
